Measured values as given in ChEMBL document CHEMBL1157539, “Thousands of chemical starting points for antimalarial lead identification” (Nature, 2010).

Assays:
Assay type in all cases: functional
Plasmodium falciparum [1] = assay: GSK_TCMDC: Inhibition of Plasmodium falciparum 3D7 in whole red blood cells, using parasite LDH activity as an index of growth. Test compounds present at 2uM
Plasmodium falciparum [2] = assay: GSK_TCMDC: Inhibition of Plasmodium falciparum Dd2 in whole red blood cells, using parasite LDH activity as an index of growth. Test compounds present at 2uM
HepG2 = assay: GSK_TCMDC: Percent inhibition of human HepG2 cell line. Test compounds present at 10uM.

Work on `I.N=C(N)NCC=C(c1ccccc1)c1ccccc1` yielded an Inhibition (Plasmodium falciparum [1]) of 94%, an Inhibition (Plasmodium falciparum [2]) of 83% and an Inhibition (HepG2) of 9%.

With `COc1ccc(CNCc2ccsc2)cc1-c1ccc(S(=O)(=O)NCCN2CCCC2)c(C)c1.O=C(O)C(F)(F)F` the Inhibition (Plasmodium falciparum [1]) was 85%, the Inhibition (Plasmodium falciparum [2]) was 43% and the Inhibition (HepG2) was 49%.

With `COc1ccc2nccc(N3CCC(CCNCc4ccc5c(n4)NC(=O)CS5)CC3)c2c1.Cl` the Inhibition (Plasmodium falciparum [1]) was 100%, the Inhibition (Plasmodium falciparum [2]) was 86% and the Inhibition (HepG2) was 55%.

`CN1CCC(Oc2ccc(CN3CC[C@H](NC(=O)c4cc(F)cc(F)c4)C3)c3ccccc23)C1.O=C(O)C(F)(F)F` (stereo not given in full) gave an Inhibition (Plasmodium falciparum [1]) of 98%, an Inhibition (Plasmodium falciparum [2]) of 23% and an Inhibition (HepG2) of 26%.

`O=C(NCc1cccc(F)c1)Nc1ccc(-c2cccc(-c3nc4ccccc4[nH]3)c2)cc1` gave an Inhibition (Plasmodium falciparum [1]) of 86%, an Inhibition (Plasmodium falciparum [2]) of 2% and an Inhibition (HepG2) of 14%.

Molecule `CC1(C)C(=O)Nc2ccccc2N1C(=O)CN1CCN(c2ccccc2O)CC1` has an Inhibition (Plasmodium falciparum [1]) of 92%, an Inhibition (Plasmodium falciparum [2]) of 72% and an Inhibition (HepG2) of 7%.

In the case of `O=C(Nc1ccc(Cl)cc1)N[C@H]1CCN(Cc2ccc(OCCCN3CCCCC3)cc2)C1`, the Inhibition (Plasmodium falciparum [1]) is reported as 100%, the Inhibition (Plasmodium falciparum [2]) is reported as 0% and the Inhibition (HepG2) is reported as 29%.

In the case of `COc1cc(NC(=O)c2c(-c3c(F)cccc3Cl)noc2C)c(OC)cc1Cl`, the Inhibition (Plasmodium falciparum [1]) is reported as 89%, the Inhibition (Plasmodium falciparum [2]) is reported as 17% and the Inhibition (HepG2) is reported as 0%.

`CCOCCCNc1ncc(-c2ccsc2)c(-c2nc(C)cs2)n1` showed an Inhibition (Plasmodium falciparum [1]) of 89%, an Inhibition (Plasmodium falciparum [2]) of 83% and an Inhibition (HepG2) of 0%.

In the case of `O=C(O)C(F)(F)F.OCC1CCN(Cc2cccc(-c3ccc(-c4nc5cc(C(F)(F)F)ccc5[nH]4)s3)c2)CC1`, the Inhibition (Plasmodium falciparum [1]) is reported as 99%, the Inhibition (Plasmodium falciparum [2]) is reported as 90% and the Inhibition (HepG2) is reported as 0%.
